IL1B secr inh: qHTS for Inhibitors of Inflammasome Signaling: IL-1-beta AlphaLISA Primary Screen | 4.7% of 360,000 active | AID 743279, 2014 | THP-1 LPS/ATP IL-1B secretion, AlphaLISA, 16 h; active compounds read low | activity change, % at 57.5 µM; in the data active = activity change below about -50%; inconclusive = mostly about -30% to -49%
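Secreted IL-1B measured by AlphaLISA bead assay after 16 h compound exposure of THP-1 cells; compounds (final up to 57.5 uM) added 1 h before LPS (250 ng/mL) and ATP (1.25 mM) stimulation; lower signal means less secretion.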
TDP1 cell noCPT: qHTS for Inhibitors of human tyrosyl-DNA phosphodiesterase 1 (TDP1): qHTS in cells in absence of CPT; DT40 Tdp1-/- hTDP1 cells, no CPT, ATP luminescence, 48 h; Potency, µM (highest dose often 46.2 µM), for the others: at the highest dose activity change, negative = growth inhibition, most hits filed as inhibitors; 15% of 420,000 active; AID 686978, 2013; also: potency is read from the fitted curve at half-maximal effect; nearly all actives have a fitted effect of over 55% in size
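Growth of hTDP1-complemented DT40 Tdp1-knockout cells is measured by ATP luminescence after at least 48 hr compound exposure at 37 °C, with DMSO substituting for the 20 nM CPT used in the parallel screen.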
DT40 TDP1 CPT: qHTS for Inhibitors of human tyrosyl-DNA phosphodiesterase 1 (TDP1): qHTS in cells in presence of CPT; 12% of 420,000 active; chicken DT40 Tdp1-/-;hTDP1 cells + 20 nM CPT, ATP luminescence, 48 h; Potency, µM (series often up to 46.2 µM), for inactives: at the top dose activity change, negative = growth inhibition, most hits filed as inhibitors; also: potency is read from the fitted curve at half-maximal effect; nearly all actives have a fitted effect of over 55% in size
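Cell growth measured by CellTiter-Glo luminescence after a minimum 48 h, 37 C compound exposure with 20 nM CPT in Tdp1-knockout DT40 cells stably expressing hTDP1, seeded 400/well; qHTS titration format.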
HT1080 IDH1KD tx: qHTS for induction of synthetic lethality in tumor cells producing 2HG: qHTS for the HT-1080-IDH1KD cell line | HT-1080 IDH1 knockdown viability, ATP luminescence, 48 h | Potency, µM (top dose mostly 46.1 µM), for the others: top-dose activity, negative = toxicity, hits mostly cytotoxic | 2% of 360,000 active | AID 686971, 2013;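 also: potency is read from the fitted curve at half-maximal effect; 0% = DMSO wells and -100% = cell-free medium wells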
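HT-1080-IDH1KD cells (IDH1 knocked down), 750/well in RPMI with 5% FBS, treated with compound 48 h at 37 degrees C. Viability by CellTiter-Glo luminescence, normalised to DMSO and no-cell wells; concentration-response curves classed.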
HT1080NT lethal: qHTS for induction of synthetic lethality in tumor cells producing 2HG: qHTS for the HT-1080-NT fibrosarcoma cell line | Potency, µM (titrated, usually from 46.1 µM), without a hit: top-dose activity, negative = less viability, most hits filed as cytotoxic | 1.6% of 360,000 active | HT-1080-NT fibrosarcoma viability, CellTiter-Glo ATP luminescence, 48 h;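 also: NT is the 2HG producing partner of a matched IDH1 knockdown line; potency is read from the fitted curve at half-maximal effect; 0% = DMSO-treated cells and -100% = media-only wells without cells; nearly all actives have a fitted effect of over 55% in size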
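Compounds were tested in concentration-response format on HT-1080-NT cells for 48 hours at 37 degrees C. Cell viability came from CellTiter-Glo luminescence; curves were classified by r2, response magnitude and activity.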
* marks the source's active call; other numbers are inactive results; ? = inconclusive; · = no result shown; ! = a repeat was not active; [ ] = remark or other dose. The list is not random: actives were taken first. Their share in the collection is about 19%. Unless noted, calls follow the shape of the dose curve; as a rule, active = well fitted curve in the direction sought with a large enough effect; inconclusive = small, poorly fitted or top-dose-only effect, or another doubt; inactive = no such curve, though single readings can be large; an effect the other way counts as inactive or inconclusive. Unless noted, % is scaled to controls: 0 for no effect and ±100 for the full control effect.

SMILES	IL1B secr inh	TDP1 cell noCPT	DT40 TDP1 CPT	HT1080 IDH1KD tx	HT1080NT lethal
N#Cc1cccnc1N1CCN(C(=O)c2ccco2)CC1	0.4	-15.2%	-14.2%	25.6%	28.2%
CCc1cccc(C)c1NC(=O)Cn1ncc2c3ccccc3n(Cc3ccccc3)c2c1=O	·	8.2µM*	10.3µM*	·	·
CCCOC(=O)CC1C(=O)NCCN1C(=O)OC(C)(C)C (configuration not stated)	-15.9	-2.4%	-11.5%	1.4%	-9.1%
CCOC(=O)c1nc(Nc2cccc(C)c2)c2ccccc2n1	-15.2	11.6µM*	23.1µM*	-10.8%	1.1%
Nc1nc(-c2ccccc2)nc(-c2ccccc2O)n1	?	?	?	-27.7%	?
CNC(=S)N(Cc1ccc(OC)cc1)Cc1cc2cc(C)ccc2[nH]c1=O	7.8	-2.6%	6.1%	0.0%	5.1%
COc1cc(CNC(=O)c2cc(C(=O)NCc3cc(OC)cc(OC)c3)n(C)n2)cc(OC)c1	0.3	?	?	-3.3%	-5.9%
CSCCC(NC(=O)c1ccccc1)C(=O)NCCCn1nc(C)cc1C (configuration not stated)	9.0	-3.6%	-7.1%	-0.5%	-0.7%[9.24 µM]
CCCOc1ccc(Nc2cc(C)nc(C)n2)cc1	·	?	23.1µM*	·	·
COc1ccc(-c2ccoc2)cc1[C@H]1[C@H]2C=CC[C@@H](C)[C@@H]2C(=O)N1Cc1ccccc1	-65.7*	?	?	?	?
COc1cc(O)c(/C=N/NC(=O)c2ccncc2)c(OC)c1[N+](=O)[O-]	25.6	?	-36.9%	-0.6%	-8.5%
COc1ccc(Cn2nnnc2C(C(C)C)N2CCN(c3ccccc3OC)CC2)cc1 (configuration not stated)	-14.2	23.1µM*	29.1µM*	-0.9%[9.24 µM]	-17.8%
O=C(CN1CCN(c2ccccc2F)CC1)c1ccc(O)c(O)c1	79.8	10.3µM*	23.1µM*	-24.2%	-3.3%
CCOc1cc(N2CCOCC2)c(OCC)cc1NCC(=O)N1CCN(Cc2ccccc2)CC1	-0.9	?	?	-6.6%	-4.6%
Cc1ccc2c(c1)nnn2C1CCN(CC(=O)Nc2ccc(F)cc2)CC1	?	20.6µM*	?	-19.4%	-21.6%
CCCOc1ccc(Br)cc1CSC(=N)N	-85.6*	2.06µM*	6.51µM*	?	-28.4%
CCOC(=O)CNC(=O)c1ccc(OCC(F)(F)F)cc1	5.0	-18.9%	-3.4%	-1.7%	-2.7%
Cc1cccn2c(/C=N/OCc3cccc(F)c3)c(-c3ccc(Cl)cc3)nc12	9.8	?	?	0.3%	1.7%
COc1ccc(NC(=O)Cn2nnc(C(=O)NCc3cccs3)c2N)cc1OC	26.9	25.4%	-10.7%	?	-22.6%
Cc1ccccc1SCC(=O)N/N=C/c1ccc(F)cc1	-4.1	3.8%	?	-26.2%	1.9%
CN(C)c1ccc(N=Cc2ccco2)cc1	0.8	5.17µM*	8.2µM*	?	-28.3%
O=C(Oc1ccc2ccccc2c1)c1ccccc1	12.2	-25.0%	3.1%	-5.5%	5.9%
CC(=O)c1cccc(S(=O)(=O)Nc2cccnc2)c1	10.9	-10.9%	3.9%	2.4%	-2.7%
CCc1ccc(NC(=O)C2CCN(S(=O)(=O)c3c(C)noc3C)CC2)cc1	0.9	18.4µM*!	?	-9.7%	-19.5%
O=C(COC(=O)c1ccccc1C(=O)c1ccccc1)NCc1ccc(F)cc1	-76.8*	?	?	9.0%	-8.9%
SMILES	IL1B secr inh	TDP1 cell noCPT	DT40 TDP1 CPT	HT1080 IDH1KD tx	HT1080NT lethal
CC(Oc1ccccc1)C(=O)NNC(=O)c1ccccn1 (configuration not stated)	36.4	7.31µM*	10.3µM*	?	-21.8%
COc1ccc(C)cc1NC(=O)COC(=O)C1CC1	7.9	-13.2%	-1.1%	10.3%	14.9%
CCc1ccc(NC(=O)c2sc(-n3nc(C)c(Cc4ccc(OC)cc4)c3C)nc2C)cc1	·	-14.3%	-10.7%	·	·
Cc1cccc(N2CCN(C(=O)c3ccc(CS(=O)Cc4cccc(Cl)c4)o3)CC2)c1C (configuration not stated)	-4.4	?	?	-2.5%	1.8%
COc1cc2c(cc1OC)/C(=C/C(=O)OCc1ccccc1)OC2	?	-22.0%	-25.8%	-9.2%	-18.4%
C=CCn1c(SCC(=O)N2CCOCC2)nc(O)c(Cc2ccccc2)c1=O	-0.8	13µM*	?	5.1%	12.4%
COc1ccc(C(=O)CSc2nnc(CN3CCCCC3)n2-c2ccc(Cl)cc2)cc1OC	-12.6	20.6µM*	?	-1.6%	-14.4%
Cc1ccc(-c2nc(N3CCN(c4ccccc4Cl)CC3)c3ccccc3n2)cc1	·	-17.6%	-7.6%	·	·
CCN1C(=O)C(CC(=O)Nc2ccc(OC)cc2)N(CCN2CCOCC2)C1=S (configuration not stated)	12.6	-19.5%	-2.1%	-1.9%	-0.7%
COc1ccc(C(=O)N2CCN(c3nc4c(C)c(Cl)ccc4s3)CC2)c(OC)c1	·	9.2µM*	16.4µM*	·	·
Cc1ccc(S(=O)(=O)Nc2cccc3c2O[C@@H](CN(C)C(=O)Nc2ccc4c(c2)OCO4)[C@H](C)CN([C@@H](C)CO)C3=O)cc1	-0.8	?	?	0.0%	-1.1%
CCOc1cccc2c1OC1(C)CC2NC(=O)N1c1cccc(C(=O)NCc2ccccn2)c1 (configuration not stated)	30.6	-8.9%	-13.7%	1.1%	5.1%
C=CCN(C(=O)CCc1ccccc1OC)c1nc(-c2ccc(S(C)(=O)=O)cc2)cs1	-56.8*	9.2µM*	16.4µM*	?	-9.6%
NCCCCCc1nnc(SC/C=C/c2ccccc2)o1	-0.8	23.1µM*	18.4µM*	-12.5%	-8.6%
COc1ccc2cc(CN(Cc3cccnc3)S(=O)(=O)c3ccccc3)c(=O)[nH]c2c1	0.0	?	?	-2.4%	-7.2%
O=S(=O)(NCCc1csc2nc(-c3ccc(F)cc3)nn12)c1ccc(Oc2ccccc2)cc1	·	20.6µM*	14.6µM*	·	·
COc1ccc(C(=O)c2c[nH]c3ccccc23)cc1	-8.1	-22.7%	-19.4%	-4.8%	-1.4%
O=C1CSC2(CCN(CCCN3c4ccccc4Sc4ccc(Cl)cc43)CC2)N1	·	9.44µM*	23.7µM*	·	·
COC(=O)C1=C(C)N(Cc2ccccc2)C(=NCc2cccc(Cl)c2)N[C@H]1c1ccccc1	?	20.6µM*	11.6µM*	-14.1%	-11.5%
O=S1(=O)CC(N2CCN(CCO)CC2)CN1Cc1cn(Cc2ccc(C(F)(F)F)cc2)nn1 (configuration not stated)	13.9	-20.5%	-28.1%	19.7%	15.3%
COC(=O)c1ccc(Cn2cc(Cl)cn2)cc1	?	-5.8%	-11.7%	2.1%	-3.6%

Assay outcomes: PubChem BioAssay, National Center for Advancing Translational Sciences (NCATS)
